Measured values as given in ChEMBL document CHEMBL3988442, “University of Dundee, Small-Polar-MMV Screening Library” (2021).
For some assays here: Potency and affinity values are given separately.

Key:
Set-up in all cases: scale not given: direction of the effect not stated beside the values
[1] = biological target: Protein translocase subunit SecA (Escherichia coli (strain K12)) (UniProt P10408); assay: Assay to Identify E. coli SecA ATPase Inhibitors; type: functional; conditions: 30 µM
[2] = biological target: T1, Ubiquitin-activating enzyme e1, putative (Leishmania donovani (strain BPK282A1)) (UniProt E9BSI1); assay: Leishmania donovani Ubiquitin Activating Enzyme (LdE1); type: functional; conditions: 30 µM
T1 sequence (whole entry): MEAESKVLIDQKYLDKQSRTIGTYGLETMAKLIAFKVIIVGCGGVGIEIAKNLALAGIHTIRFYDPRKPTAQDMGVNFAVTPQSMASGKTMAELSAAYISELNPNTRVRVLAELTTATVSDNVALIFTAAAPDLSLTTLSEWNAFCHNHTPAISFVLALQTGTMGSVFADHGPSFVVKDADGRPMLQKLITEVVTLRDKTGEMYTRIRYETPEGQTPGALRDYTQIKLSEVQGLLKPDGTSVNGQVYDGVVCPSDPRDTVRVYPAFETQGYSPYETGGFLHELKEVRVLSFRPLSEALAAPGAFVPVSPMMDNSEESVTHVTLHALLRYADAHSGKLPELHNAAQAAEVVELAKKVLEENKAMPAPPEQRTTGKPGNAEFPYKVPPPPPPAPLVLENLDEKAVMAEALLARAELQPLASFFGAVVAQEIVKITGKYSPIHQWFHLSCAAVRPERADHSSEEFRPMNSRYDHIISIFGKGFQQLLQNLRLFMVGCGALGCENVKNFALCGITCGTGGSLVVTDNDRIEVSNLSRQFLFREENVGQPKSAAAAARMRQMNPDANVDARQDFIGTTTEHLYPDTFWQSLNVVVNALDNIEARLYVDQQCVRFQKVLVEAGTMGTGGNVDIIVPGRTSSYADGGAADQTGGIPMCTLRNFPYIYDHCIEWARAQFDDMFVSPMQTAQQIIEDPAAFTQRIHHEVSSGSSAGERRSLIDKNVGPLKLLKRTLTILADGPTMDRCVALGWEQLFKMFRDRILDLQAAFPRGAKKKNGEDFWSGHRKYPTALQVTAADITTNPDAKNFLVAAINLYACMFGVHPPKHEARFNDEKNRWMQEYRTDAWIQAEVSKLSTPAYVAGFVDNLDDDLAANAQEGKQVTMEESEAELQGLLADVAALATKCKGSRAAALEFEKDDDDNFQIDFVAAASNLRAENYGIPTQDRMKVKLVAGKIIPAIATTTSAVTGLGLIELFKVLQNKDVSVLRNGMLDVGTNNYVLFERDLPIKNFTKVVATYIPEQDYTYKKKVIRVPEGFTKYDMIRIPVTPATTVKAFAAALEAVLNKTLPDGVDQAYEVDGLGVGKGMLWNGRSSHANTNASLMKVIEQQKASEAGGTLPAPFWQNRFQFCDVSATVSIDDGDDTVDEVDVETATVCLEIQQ

[3] = biological target: AMP-activated protein kinase, AMPK (Homo sapiens) (UniProt P54646+O43741+P54619+Q9UGJ0+Q9Y478+Q13131+Q9UGI9); assay: AMP-dependent Kinase enzyme assay. An in vitro enzyme assay that detects ADP turnover that is directly proportional to AMPK activity. This uses naive AMPK that is activated during the assay with MK-8722; type: functional; conditions: 30 µM
[4] = biological target: Sialic acid-binding Ig-like lectin 9 (Homo sapiens) (UniProt Q9Y336); assay: Hs-Siglec9 ALPHAscreen SOP 20170721; conditions: 10 µM
[5] = tested on: Trypanosoma cruzi; assay: Trypanosoma cruzi phosphomannomutase and mannose-1-phosphate guanylyltransferase assay; type: functional; conditions: 10 µM
[6] = biological target: T2, Arginase-2, mitochondrial (Homo sapiens) (UniProt P78540); assay: in vitro enzyme assay to detect the production of urea directly proportional to the activity of Arginase II; type: functional; conditions: 33.3 µM; also: in the data most compounds retested in dose-response had high values
T2 sequence (whole entry): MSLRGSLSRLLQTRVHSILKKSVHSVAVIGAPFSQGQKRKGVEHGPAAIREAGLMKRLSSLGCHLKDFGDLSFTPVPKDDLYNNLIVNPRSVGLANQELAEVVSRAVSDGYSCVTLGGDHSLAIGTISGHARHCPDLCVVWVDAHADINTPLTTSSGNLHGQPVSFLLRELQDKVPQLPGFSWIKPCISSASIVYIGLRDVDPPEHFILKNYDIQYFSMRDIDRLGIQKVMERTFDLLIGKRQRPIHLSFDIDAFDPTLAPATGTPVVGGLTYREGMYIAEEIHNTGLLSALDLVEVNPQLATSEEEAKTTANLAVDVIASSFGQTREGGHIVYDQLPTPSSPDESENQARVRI

[7] = biological target: T3, Proteasome subunit beta (Trypanosoma cruzi) (UniProt O96673); assay: Trypanosoma cruzi proteasome chymotrypsin-like activity (TcProtChymo) assay.; also: in the data most compounds retested in dose-response had high values; type: functional; conditions: 9.37 µM
T3 sequence (whole entry): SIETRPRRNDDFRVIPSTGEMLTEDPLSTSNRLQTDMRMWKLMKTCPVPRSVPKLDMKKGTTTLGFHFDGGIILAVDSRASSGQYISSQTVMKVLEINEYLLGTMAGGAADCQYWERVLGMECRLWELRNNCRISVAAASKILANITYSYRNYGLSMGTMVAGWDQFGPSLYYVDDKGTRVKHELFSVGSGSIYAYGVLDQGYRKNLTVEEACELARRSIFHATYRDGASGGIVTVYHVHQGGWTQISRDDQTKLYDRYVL

[8] = organism: Homo sapiens; assay: To identify inhibition of the IFN signalling (Jak-Stat) pathway via expression of an eGFP reporter gene under the control of an IFN-stimulated response element (ISRE) containing MxA promoter.; type: functional; conditions: 30 µM
[9] = biological target: T4, Tyrosyl-tRNA synthetase, putative (Trypanosoma cruzi (strain CL Brener)) (UniProt Q4DSP6); assay: Trypanosoma cruzi tyrosyl tRNA synthetase (TcYRS) _High Tyrosine SOP; type: functional; conditions: 30 µM; also: in the data most compounds retested in dose-response had high values
T4 sequence (whole entry): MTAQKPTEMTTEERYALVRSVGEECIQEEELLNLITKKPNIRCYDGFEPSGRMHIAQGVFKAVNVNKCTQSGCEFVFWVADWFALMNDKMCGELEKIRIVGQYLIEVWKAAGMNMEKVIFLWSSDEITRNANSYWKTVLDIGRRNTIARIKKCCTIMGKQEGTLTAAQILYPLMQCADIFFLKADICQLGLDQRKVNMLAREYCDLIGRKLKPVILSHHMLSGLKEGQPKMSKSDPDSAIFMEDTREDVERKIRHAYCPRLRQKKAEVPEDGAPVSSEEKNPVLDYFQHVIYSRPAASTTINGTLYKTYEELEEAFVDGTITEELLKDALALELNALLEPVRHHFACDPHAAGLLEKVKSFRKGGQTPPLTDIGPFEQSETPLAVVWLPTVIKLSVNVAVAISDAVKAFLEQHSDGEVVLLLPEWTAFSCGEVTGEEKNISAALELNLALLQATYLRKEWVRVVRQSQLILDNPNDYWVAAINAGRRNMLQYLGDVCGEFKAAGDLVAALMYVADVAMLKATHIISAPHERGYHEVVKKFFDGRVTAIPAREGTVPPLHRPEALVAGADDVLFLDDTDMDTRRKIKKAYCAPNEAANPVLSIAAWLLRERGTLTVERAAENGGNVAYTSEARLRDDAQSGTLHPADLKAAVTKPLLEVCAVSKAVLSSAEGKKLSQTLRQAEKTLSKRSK

[10] = biological target: T4, Tyrosyl-tRNA synthetase, putative (Trypanosoma cruzi (strain CL Brener)); assay: Trypanosoma cruzi tyrosyl tRNA synthetase (TcYRS) SOP; type: functional; conditions: 30 µM
[11] = biological target: Chromo domain-containing protein 1 (Saccharomyces cerevisiae (strain ATCC 204508 / S288c) (Baker's yeast)) (UniProt P32657); assay: ScCHD-1 Enzyme Inhibition Assay; type: functional; conditions: 30 µM; also: in the data most compounds retested in dose-response had high values
Chain of Chromo domain-containing protein 1 (Saccharomyces cerevisiae (strain ATCC 204508 / S288c) (Baker's yeast)) (P32657 whole entry, the tested form may be a part): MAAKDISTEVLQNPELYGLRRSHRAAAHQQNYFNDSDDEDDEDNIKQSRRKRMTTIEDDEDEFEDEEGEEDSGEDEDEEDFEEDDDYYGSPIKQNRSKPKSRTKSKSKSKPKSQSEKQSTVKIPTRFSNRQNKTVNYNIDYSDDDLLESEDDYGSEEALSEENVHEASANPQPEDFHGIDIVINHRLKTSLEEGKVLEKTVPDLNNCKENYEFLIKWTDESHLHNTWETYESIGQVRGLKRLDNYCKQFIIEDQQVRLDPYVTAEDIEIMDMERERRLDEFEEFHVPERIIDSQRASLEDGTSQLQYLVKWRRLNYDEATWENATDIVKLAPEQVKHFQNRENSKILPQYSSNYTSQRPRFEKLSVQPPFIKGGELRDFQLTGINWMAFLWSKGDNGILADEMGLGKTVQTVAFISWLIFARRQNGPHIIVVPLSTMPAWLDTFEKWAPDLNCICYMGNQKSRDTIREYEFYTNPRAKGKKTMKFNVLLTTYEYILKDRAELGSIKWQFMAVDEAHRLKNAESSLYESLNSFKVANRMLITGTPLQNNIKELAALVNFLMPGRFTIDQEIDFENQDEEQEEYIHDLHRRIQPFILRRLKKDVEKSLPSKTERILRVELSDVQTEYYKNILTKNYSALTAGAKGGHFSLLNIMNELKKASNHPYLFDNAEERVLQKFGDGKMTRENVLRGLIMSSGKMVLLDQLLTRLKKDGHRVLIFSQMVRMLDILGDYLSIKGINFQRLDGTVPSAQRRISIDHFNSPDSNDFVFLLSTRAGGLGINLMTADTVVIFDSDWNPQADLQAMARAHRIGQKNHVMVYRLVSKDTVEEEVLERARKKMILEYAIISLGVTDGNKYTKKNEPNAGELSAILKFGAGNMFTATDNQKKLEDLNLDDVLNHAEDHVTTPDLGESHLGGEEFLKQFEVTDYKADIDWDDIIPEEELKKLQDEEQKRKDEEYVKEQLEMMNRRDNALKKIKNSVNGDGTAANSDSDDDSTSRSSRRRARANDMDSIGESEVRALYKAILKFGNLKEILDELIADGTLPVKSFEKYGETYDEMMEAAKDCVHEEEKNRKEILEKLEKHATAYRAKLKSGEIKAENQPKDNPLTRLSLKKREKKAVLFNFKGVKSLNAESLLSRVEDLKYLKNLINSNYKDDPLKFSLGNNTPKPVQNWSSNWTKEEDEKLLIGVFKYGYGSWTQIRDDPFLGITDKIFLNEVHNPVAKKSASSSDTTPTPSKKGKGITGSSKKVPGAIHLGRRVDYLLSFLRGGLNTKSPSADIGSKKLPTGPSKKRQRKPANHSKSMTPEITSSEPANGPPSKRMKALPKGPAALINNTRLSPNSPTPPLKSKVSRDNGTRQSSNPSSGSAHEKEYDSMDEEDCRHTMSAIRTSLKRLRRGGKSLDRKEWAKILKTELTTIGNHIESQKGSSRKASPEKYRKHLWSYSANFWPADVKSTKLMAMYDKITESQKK

Chain of Sialic acid-binding Ig-like lectin 9 (Homo sapiens) (Q9Y336 whole entry): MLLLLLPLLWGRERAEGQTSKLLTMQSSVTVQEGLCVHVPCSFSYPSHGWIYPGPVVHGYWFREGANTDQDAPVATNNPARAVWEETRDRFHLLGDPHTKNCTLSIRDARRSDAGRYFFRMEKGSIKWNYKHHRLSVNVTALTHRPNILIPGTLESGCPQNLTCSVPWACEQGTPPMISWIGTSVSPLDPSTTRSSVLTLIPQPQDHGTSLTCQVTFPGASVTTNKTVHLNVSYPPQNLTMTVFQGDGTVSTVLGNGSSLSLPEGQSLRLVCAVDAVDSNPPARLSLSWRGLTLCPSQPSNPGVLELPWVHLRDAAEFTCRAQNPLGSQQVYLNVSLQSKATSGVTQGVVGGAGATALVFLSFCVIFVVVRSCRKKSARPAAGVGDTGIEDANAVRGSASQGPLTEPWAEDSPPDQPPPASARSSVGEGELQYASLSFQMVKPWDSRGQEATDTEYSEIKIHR
Chain of Protein translocase subunit SecA (Escherichia coli (strain K12)) (P10408 whole entry): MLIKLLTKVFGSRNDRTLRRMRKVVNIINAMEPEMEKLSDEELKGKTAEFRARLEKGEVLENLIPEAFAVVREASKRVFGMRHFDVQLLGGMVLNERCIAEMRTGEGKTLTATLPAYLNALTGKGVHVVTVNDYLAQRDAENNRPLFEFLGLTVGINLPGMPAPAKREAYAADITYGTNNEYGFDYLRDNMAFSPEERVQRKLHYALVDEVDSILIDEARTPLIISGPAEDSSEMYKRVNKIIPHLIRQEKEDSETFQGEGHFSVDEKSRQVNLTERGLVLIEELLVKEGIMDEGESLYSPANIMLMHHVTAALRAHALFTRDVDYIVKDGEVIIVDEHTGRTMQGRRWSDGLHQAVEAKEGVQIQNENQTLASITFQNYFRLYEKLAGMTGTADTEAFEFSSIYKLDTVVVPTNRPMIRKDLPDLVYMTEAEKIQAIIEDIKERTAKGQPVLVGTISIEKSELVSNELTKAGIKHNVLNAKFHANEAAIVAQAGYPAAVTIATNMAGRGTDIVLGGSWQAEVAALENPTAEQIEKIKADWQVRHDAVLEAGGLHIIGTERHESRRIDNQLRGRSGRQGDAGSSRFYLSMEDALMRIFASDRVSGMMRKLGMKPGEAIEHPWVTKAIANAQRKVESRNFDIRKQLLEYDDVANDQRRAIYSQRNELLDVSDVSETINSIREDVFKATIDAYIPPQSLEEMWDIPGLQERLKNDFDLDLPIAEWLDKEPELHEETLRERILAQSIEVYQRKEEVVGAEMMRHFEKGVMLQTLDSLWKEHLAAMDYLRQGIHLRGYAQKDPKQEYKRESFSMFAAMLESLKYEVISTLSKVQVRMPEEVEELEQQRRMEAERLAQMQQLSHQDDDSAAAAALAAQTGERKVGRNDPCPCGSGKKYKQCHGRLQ

Compound | Percent Effect [1] | Percent Effect [2] | Percent Effect [3] | Percent Effect [4] | Percent Effect [5] | Percent Effect [6] | Percent Effect [7] | Percent Effect [8] | Percent Effect [9] | Percent Effect [10] | Percent Effect [11]
CC(=O)N1CC[C@H]2OCC[C@@]2(C(=O)NCc2ccco2)C1 | -5.68% | 5.33% | -0.449% | 12.6% | -2.12% | -44.3% | 11.3% | -5.97% | 4.17% | 5% | -6.83%
CCN1CC2(CCNCC2)COc2ccccc2S1(=O)=O | -1.39% | 6.67% | 7.12% | 3.15% | -4.91% | -18.1% | 13.1% | 2.26% | -7.41% | 5.13% | -8.01%
Cc1nc(C)n(CC2CN(c3ncnc4[nH]ccc34)CCO2)n1 (configuration not stated) | -2.48% | 11.4% | 24% | -0.101% | -3.38% | -2.37% | 6% | 28.6% | 2.08% | 12.7% | -20.9%
CCN1C(=O)C2(CCOCC2)c2cc(NC(=O)c3ccco3)ccc21 | -4.08% | 18.2% | -1.2% | 14.7% | 3.64% | -11% | 9.98% | 14.7% | 5.38% | 11.1% | 3.7%
Cc1nc(CN2CCCC(N(C)CCc3ccncc3)C2)no1 (configuration not stated) | 0.743% | 18.9% | -12.8% | -5.86% | -2.51% | 6.84% | 10.4% | 24.3% | 0% | 13.4% | 0.929%
CC(=O)N1CCCC1c1nccnc1Nc1cccc(C)n1 (configuration not stated) | -1.59% | -5.33% | 11.9% | 5.31% | -1.57% | 0.699% | 1.15% | -9.62% | -1.06% | 1.28% | 4.34%
CN(Cc1ncc[nH]1)CC(c1cccs1)N1CCOCC1 (configuration not stated) | -0.354% | 13.5% | -12.7% | -6.28% | 4.92% | -1.29% | 12.4% | 17.4% | 11.9% | 23.2% | -5.94%
Cc1nc(CCNC(=O)C2CC(=O)N(C(C)(C)C)C2)sc1C (configuration not stated) | -4.83% | 0% | -1.25% | 5.84% | -1.19% | -3.59% | 8.82% | -0.947% | 5.21% | 11.1% | -3.8%
Cc1cc(C)n(CC2CN(CCOc3cccc(F)c3)CCO2)n1 (configuration not stated) | -4.88% | 7.89% | 0.382% | 4.47% | 1.59% | -3.24% | 1.1% | 24.5% | 4.43% | 16.1% | -3.81%
COc1ccc(C(=O)NCC(c2cccn2C)N2CCCC2)c(OC)c1 (configuration not stated) | -5.97% | 13% | -5.29% | -1.12% | 1.08% | -1.94% | 18.3% | -21.8% | 6.35% | 11.5% | -8.35%
CC(C)C(Sc1nnnn1-c1ccccc1)C(=O)NCc1cccnc1 (configuration not stated) | -3.59% | 7.79% | 1.33% | -5.13% | -8.05% | -1.42% | 13% | 17% | 4.85% | 9.76% | -8.86%
CN(Cc1cn2c(n1)CN(CC1CC1)CC2)Cc1ccco1 | -3.08% | 8% | 16.6% | 0.972% | -3.35% | 0.233% | 1.5% | 8.85% | 7.45% | 8.97% | -4.14%
CC(OCC1CC1)C(=O)N1CCCN(Cc2cnn(C)c2)CC1 (configuration not stated) | 1.55% | 31.6% | -0.358% | -2.42% | -1.95% | -9.25% | 21.6% | 6.99% | 5.21% | 17.7% | -21.4%
CCC1=N[C@@]2(CC[C@@H]3CN(Cc4ccc(Cl)cc4)C[C@@H]32)C(=O)N1 | -2.1% | 2.7% | 2.16% | -3.03% | -7.72% | -0.955% | 20.3% | 3.29% | 2.16% | 2.56% | 0.0576%
Cc1cnc2n(c1=O)CC(C(=O)Nc1ccccc1Cl)CS2 (configuration not stated) | -2.2% | -2.74% | -2.72% | 0.622% | -2.94% | -1.36% | 5.68% | -7.02% | 1.07% | 0% | -1.89%
COc1ccc(CN(C)[C@@H]2CN(C(=O)c3cccs3)C[C@H]2O)cc1 | -3.27% | 6.76% | 10.4% | 2.59% | -6.13% | -2.09% | 10.6% | 15.6% | 5.38% | 9.09% | -9%
CC(C)c1nc(C2CCCN2Cc2ccno2)no1 (configuration not stated) | -2.76% | -2.6% | -0.797% | 8.93% | -2.81% | 2.13% | -1.52% | 14.5% | 2.91% | -2.44% | 4.2%
CN(Cc1ccc(C#N)cc1)Cc1noc(C(C)(C)C)n1 | -3.57% | 0% | -1.73% | 0.255% | -0.885% | 2.76% | 3% | 8.86% | -1.07% | -1.24% | 2.69%
COc1cccc(S(=O)(=O)NC(=O)COc2c(C)cccc2C)c1 | -5.17% | 7.79% | -10.1% | -4.14% | -2.81% | 2.13% | 6.08% | 10.3% | 0% | 12.2% | -4.1%
CC(C)n1ncc2c1NC(=O)CSC2C(C)(C)C (configuration not stated) | -4% | 17.3% | -3.06% | 7.25% | 3.14% | -3.7% | 8.69% | 8.09% | 5.29% | 12.8% | -8.28%
Cc1ncsc1-c1nnc(C2CCN(Cc3ccc(F)cc3)CC2)o1 | -0.551% | -4.05% | 20% | -0.16% | 1.19% | -0.696% | 1.25% | -6.87% | 0% | -6.49% | -19.5%
Cc1cnn(C2CCCN(C(=O)CCCNc3ncccn3)C2)c1 (configuration not stated) | 0.326% | 21.6% | -4.82% | -6.78% | -4.62% | 0% | 10.3% | 6.71% | -13.3% | 16.1% | -4.22%
